# From the supplement of paper PMC8728848
# This is one part of a sample in which the strongest signals are shown more often than they occur.
# What was measured:
# Test in all cases: glycan array binding signal (z-score within array); higher = stronger binding
# [1] = target: Fuc(a1-2)[Gal(a1-3)]Gal(b1-4)[Fuc(a1-3)]GlcNAc; conditions: glycan notation: IUPAC condensed, linker removed; mutation: D325N
# Procedure, shortened: (§1)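 Negative Z-scores can be read as non-binding. The Z-score is calculated within each array and then averaged across arrays of one protein sequence at different concentrations or buffers and across linkers. Arrays, 3228 in all, were curated from the Consortium for Functional Glycomics database and kept only where the protein sequence was available.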
# [2] = target: Fuc(a1-3)[Gal3S(b1-4)]Glc6S; conditions: glycan notation: IUPAC condensed, linker removed; mutation: D325N
# Procedure, shortened: as §1
# [3] = target: Gal(a1-2)Gal; conditions: glycan notation: IUPAC condensed, linker removed; mutation: D325N
# Procedure, shortened: as §1
# [4] = target: Gal(a1-3)Gal(b1-3)GlcNAc; conditions: glycan notation: IUPAC condensed, linker removed; mutation: D325N
# Procedure, shortened: as §1
# [5] = target: Gal(a1-3)Gal(b1-4)Glc; conditions: glycan notation: IUPAC condensed, linker removed; mutation: D325N
# Procedure, shortened: as §1
# [6] = target: Gal(b1-3)[Neu5Ac(b2-6)]GalNAc; conditions: glycan notation: IUPAC condensed, linker removed; mutation: D325N
# Procedure, shortened: as §1
# [7] = target: Gal(b1-4)GlcNAc(b1-3)Gal(b1-4)[Fuc(a1-3)]GlcNAc(b1-3)Gal(b1-4)[Fuc(a1-3)]GlcNAc; conditions: glycan notation: IUPAC condensed, linker removed; mutation: D325N
# Procedure, shortened: as §1
# [8] = target: Gal(b1-4)GlcNAc(b1-6)Gal(b1-4)GlcNAc(b1-6)GalNAc; conditions: glycan notation: IUPAC condensed, linker removed; mutation: D325N
# Procedure, shortened: as §1
# [9] = target: Gal(b1-4)GlcNAc(b1-6)GalNAc; conditions: glycan notation: IUPAC condensed, linker removed; mutation: D325N
# Procedure, shortened: as §1
# [10] = target: Gal(b1-4)GlcNAc(b1-6)[Gal(b1-3)]GalNAc; conditions: glycan notation: IUPAC condensed, linker removed; mutation: D325N
# Procedure, shortened: as §1
# [11] = target: GlcNAc(b1-3)Gal(b1-4)Glc; conditions: glycan notation: IUPAC condensed, linker removed; mutation: D325N
# Procedure, shortened: as §1
# [12] = target: GlcNAc(b1-6)Gal(b1-4)GlcNAc; conditions: glycan notation: IUPAC condensed, linker removed; mutation: D325N
# Procedure, shortened: as §1
# [13] = target: Man(a1-2)Man(a1-2)Man(a1-3)Man; conditions: glycan notation: IUPAC condensed, linker removed; mutation: D325N
# Procedure, shortened: as §1
# [14] = target: Man(a1-2)Man(a1-3)[Man(a1-2)Man(a1-6)]Man; conditions: glycan notation: IUPAC condensed, linker removed
# Procedure, shortened: as §1
# [15] = target: Man(a1-2)Man(a1-3)[Man(a1-2)Man(a1-6)]Man(a1-6)[Man(a1-2)Man(a1-2)Man(a1-3)]Man; conditions: glycan notation: IUPAC condensed, linker removed
# Procedure, shortened: as §1
# [16] = target: Man(a1-2)Man(a1-6)[Man(a1-3)]Man(a1-6)[Man(a1-2)Man(a1-2)Man(a1-3)]Man; conditions: glycan notation: IUPAC condensed, linker removed
# Procedure, shortened: as §1
# [17] = target: Man(a1-3)[Man(a1-6)]Man(a1-6)[Man(a1-3)]Man; conditions: glycan notation: IUPAC condensed, linker removed; mutation: D325N
# Procedure, shortened: as §1
# [18] = target: Man(a1-3)[Man(a1-6)]Man(a1-6)[Man(a1-3)]Man(b1-4)GlcNAc(b1-4)GlcNAc; conditions: glycan notation: IUPAC condensed, linker removed
# Procedure, shortened: as §1
# [19] = target: Neu5Ac(a2-3)Gal(b1-3)GlcNAc; conditions: glycan notation: IUPAC condensed, linker removed
# Procedure, shortened: as §1
# [20] = target: Neu5Ac(a2-3)Gal(b1-4)[Fuc(a1-3)]GlcNAc(b1-3)Gal(b1-4)GlcNAc; conditions: glycan notation: IUPAC condensed, linker removed; mutation: D325N
# Procedure, shortened: as §1
# [21] = target: Neu5Ac(a2-3)GalNAc(b1-4)GlcNAc; conditions: glycan notation: IUPAC condensed, linker removed; mutation: D325N
# Procedure, shortened: as §1
# [22] = target: Neu5Ac(a2-6)Gal; conditions: glycan notation: IUPAC condensed, linker removed; mutation: D325N
# Procedure, shortened: as §1
# [23] = target: Neu5Ac(a2-6)Gal(b1-4)Glc; conditions: glycan notation: IUPAC condensed, linker removed; mutation: D325N
# Procedure, shortened: as §1
# [24] = target: Neu5Ac(a2-6)GalNAc; conditions: glycan notation: IUPAC condensed, linker removed; mutation: D325N
# Procedure, shortened: as §1
# [25] = target: Neu5Ac(a2-8)Neu5Ac(a2-8)Neu5Ac; conditions: glycan notation: IUPAC condensed, linker removed; mutation: D325N
# Procedure, shortened: as §1
# [26] = target: Fuc(a1-2)[Gal(a1-4)]Gal(b1-4)GlcNAc; conditions: glycan notation: IUPAC condensed, linker removed; mutation: E347A
# Procedure, shortened: as §1
# [27] = target: Fuc(a1-3)[GalNAc(b1-4)]GlcNAc; conditions: glycan notation: IUPAC condensed, linker removed; mutation: E347A
# Procedure, shortened: as §1
# [28] = target: Gal(a1-3)Gal(b1-4)GlcNAc; conditions: glycan notation: IUPAC condensed, linker removed; mutation: E347A
# Procedure, shortened: as §1
# [29] = target: Gal(a1-3)GalNAc; conditions: glycan notation: IUPAC condensed, linker removed; mutation: E347A
# Procedure, shortened: as §1
# [30] = target: Gal(a1-6)Glc; conditions: glycan notation: IUPAC condensed, linker removed; mutation: E347A
# Procedure, shortened: as §1
# [31] = target: Gal(b1-2)Gal; conditions: glycan notation: IUPAC condensed, linker removed; mutation: E347A
# Procedure, shortened: as §1
# [32] = target: Gal(b1-3)GlcNAc(b1-3)Gal(b1-4)GlcNAc; conditions: glycan notation: IUPAC condensed, linker removed; mutation: E347A
# Procedure, shortened: as §1
# [33] = target: Gal(b1-3)[GlcNAc(b1-6)]GalNAc; conditions: glycan notation: IUPAC condensed, linker removed; mutation: E347A
# Procedure, shortened: as §1
# [34] = target: Gal(b1-3)[Neu5Ac(a2-6)]GlcNAc(b1-6)Gal(b1-4)Glc; conditions: glycan notation: IUPAC condensed, linker removed; mutation: E347A
# Procedure, shortened: as §1
# [35] = target: Gal(b1-4)GlcNAc(a1-6)Gal(b1-4)GlcNAc; conditions: glycan notation: IUPAC condensed, linker removed; mutation: E347A
# Procedure, shortened: as §1
# [36] = target: Gal(b1-4)GlcNAc(b1-3)Gal(b1-4)GlcNAc; conditions: glycan notation: IUPAC condensed, linker removed; mutation: E347A
# Procedure, shortened: as §1
# [37] = target: Gal(b1-4)GlcNAc(b1-3)GalNAc; conditions: glycan notation: IUPAC condensed, linker removed; mutation: E347A
# Procedure, shortened: as §1
# [38] = target: Gal(b1-4)GlcNAc(b1-6)Gal(b1-4)GlcNAc; conditions: glycan notation: IUPAC condensed, linker removed; mutation: E347A
# Procedure, shortened: as §1
# [39] = target: GlcNAc(b1-3)Gal; conditions: glycan notation: IUPAC condensed, linker removed; mutation: E347A
# Procedure, shortened: as §1
# [40] = target: GlcNAc3Prop(b1-4)GlcNAc; conditions: glycan notation: IUPAC condensed, linker removed; mutation: E347A
# Procedure, shortened: as §1
# [41] = target: Man(a1-2)Man(a1-3)Man; conditions: glycan notation: IUPAC condensed, linker removed; mutation: E347A
# Procedure, shortened: as §1
# [42] = target: Man(a1-2)Man(a1-3)[Man(a1-6)]Man(a1-6)[Man(a1-2)Man(a1-3)]Man(b1-4)GlcNAc(b1-4)GlcNAc; conditions: glycan notation: IUPAC condensed, linker removed; mutation: E347A
# Procedure, shortened: as §1
# [43] = target: Man(a1-3)[Man(a1-6)]Man(a1-6)[Man(a1-2)Man(a1-3)]Man(b1-4)GlcNAc(b1-4)GlcNAc; conditions: glycan notation: IUPAC condensed, linker removed; mutation: E347A
# Procedure, shortened: as §1
# [44] = target: Neu5Ac(a2-3)Gal6S(b1-4)[Fuc(a1-3)]GlcNAc; conditions: glycan notation: IUPAC condensed, linker removed; mutation: E347A
# Procedure, shortened: as §1
# [45] = target: Neu5Gc(a2-3)Gal(b1-3)GlcNAc; conditions: glycan notation: IUPAC condensed, linker removed; mutation: E347A
# Procedure, shortened: as §1
binder,measurement,setting,value
Surfactant Protein D (Human); Neck + Carbohydrate Recognition Domain (NCRD) (Homo sapiens) (protein) MLLFLLSALVLLTQPLGYLEAEMKTYSHRTMPSACTLVMCSSVESGLPGRDRDGREGPRGEKGDPGLPGAAGQAGMPGQAGPVGPKGDNGSVGEPGPKGDTGPSGPPGPPGVPGPAGREGALGKQGNIGPQGKPGPKGEAGPKGEVGAPGMQGSAGARGLAGPKGERGVPGERGVPGNTGAAGSAGAMGPQGSPGARGPPGLKGDKGIPGDKGAKGESGLPDVASLRQQVEALQGQVQHLQAAFSQYKKVELFPNGQSVGEKIFKTAQFVKPFTEAQLLCTQAGGQLASPRSAAENAALQQLVVAKNEAAFLSMTDSKTEGKFTYPTGESLVYSNWAPGEPNDNGGSEDCVEIFTNGKWNDRACGEKRLVVCEF,glycan array binding signal (z-score),[1],-0.1
same,glycan array binding signal (z-score),[2],-0.117
same,glycan array binding signal (z-score),[3],-0.109
same,glycan array binding signal (z-score),[4],-0.169
same,glycan array binding signal (z-score),[5],-0.123
same,glycan array binding signal (z-score),[6],-0.139
same,glycan array binding signal (z-score),[7],-0.105
same,glycan array binding signal (z-score),[8],-0.132
same,glycan array binding signal (z-score),[9],-0.138
same,glycan array binding signal (z-score),[10],-0.128
same,glycan array binding signal (z-score),[11],-0.118
same,glycan array binding signal (z-score),[12],-0.138
same,glycan array binding signal (z-score),[13],2.18
same,glycan array binding signal (z-score),[14]; mutation: D325N,1.77
same,glycan array binding signal (z-score),[15]; mutation: D325N,9.38
same,glycan array binding signal (z-score),[16]; mutation: D325N,8.54
same,glycan array binding signal (z-score),[17],11.2
same,glycan array binding signal (z-score),[18]; mutation: D325N,0.338
same,glycan array binding signal (z-score),[19]; mutation: D325N,-0.127
same,glycan array binding signal (z-score),[20],-0.114
same,glycan array binding signal (z-score),[21],-0.148
same,glycan array binding signal (z-score),[22],-0.148
same,glycan array binding signal (z-score),[23],-0.153
same,glycan array binding signal (z-score),[24],-0.129
same,glycan array binding signal (z-score),[25],-0.163
Surfactant Protein D (Human); Neck + Carbohydrate Recognition Domain (NCRD) (Homo sapiens) (protein) MLLFLLSALVLLTQPLGYLEAEMKTYSHRTMPSACTLVMCSSVESGLPGRDRDGREGPRGEKGDPGLPGAAGQAGMPGQAGPVGPKGDNGSVGEPGPKGDTGPSGPPGPPGVPGPAGREGALGKQGNIGPQGKPGPKGEAGPKGEVGAPGMQGSAGARGLAGPKGERGVPGERGVPGNTGAAGSAGAMGPQGSPGARGPPGLKGDKGIPGDKGAKGESGLPDVASLRQQVEALQGQVQHLQAAFSQYKKVELFPNGQSVGEKIFKTAQFVKPFTEAQLLCTQAGGQLASPRSAAENAALQQLVVAKNEAAFLSMTDSKTEGKFTYPTGESLVYSNWAPGEPNDDGGSADCVEIFTNGKWNDRACGAKRLVVCEF,glycan array binding signal (z-score),[26],-0.321
same,glycan array binding signal (z-score),[27],-0.435
same,glycan array binding signal (z-score),[28],-0.244
same,glycan array binding signal (z-score),[29],-0.384
same,glycan array binding signal (z-score),[30],-0.408
same,glycan array binding signal (z-score),[31],-0.48
same,glycan array binding signal (z-score),[32],-0.211
same,glycan array binding signal (z-score),[33],-0.15
same,glycan array binding signal (z-score),[34],-0.424
same,glycan array binding signal (z-score),[35],-0.244
same,glycan array binding signal (z-score),[36],0.532
same,glycan array binding signal (z-score),[37],-0.384
same,glycan array binding signal (z-score),[38],-0.317
same,glycan array binding signal (z-score),[39],-0.071
same,glycan array binding signal (z-score),[40],-0.18
same,glycan array binding signal (z-score),[41],1.58
same,glycan array binding signal (z-score),[14]; mutation: E347A,6.34
same,glycan array binding signal (z-score),[15]; mutation: E347A,-0.461
same,glycan array binding signal (z-score),[42],10.1
same,glycan array binding signal (z-score),[16]; mutation: E347A,5.19
same,glycan array binding signal (z-score),[43],10.2
same,glycan array binding signal (z-score),[18]; mutation: E347A,0.008
same,glycan array binding signal (z-score),[19]; mutation: E347A,-0.335
same,glycan array binding signal (z-score),[44],-0.255
same,glycan array binding signal (z-score),[45],0
